# Data as given in PubChem BioAssay AID1159580 (chemical genetic matrix, 2015).
# Several values for one entry are separate records, joined by “and”; a condition that tells them apart may be missing. Identical values can stand only once. About 2,000 (36%) of roughly 5,500 compounds were called active. Roughly 18% stayed inconclusive and do not appear here. The list shows a part of the results. Values without a mark were called inactive. No stated cut-off is given here; in the data, active means normalized growth mostly below about 0.91 (no sharp cut-off); inconclusive means no clear call, values can overlap the other calls; inactive means mostly above about 0.92.
# Test: chemical genetic growth profiling, strain panel (AID 1159580);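 further: tested at 20 µM; growth read once vehicle control cultures reached saturation at 30 °C; 1 = growth at the plate median or of vehicle wells; lower values mean less growth of the strain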
# Conditions: S. cerevisiae deletion strains, growth OD
compound,measurement,setting,value
CCC(C)(C)C(=O)O[C@H]1C[C@@H](C)C=C2C=C[C@H](C)[C@H](CC[C@@H]3C[C@@H](O)CC(=O)O3)[C@H]21,normalized growth,"locus YAL013W, strain DEP1, hits give low values",0.99
same,normalized growth,"locus YAL021C, strain ccr4, hits give low values",0.703 (active)
same,normalized growth,"locus YAL026C, strain drs2, hits give low values",0.828 (active)
same,normalized growth,"locus YAL030W, strain snc1, hits give low values",1.01
same,normalized growth,"locus YBL061C, strain skt5, hits give low values",0.855 (active)
same,normalized growth,"locus YBR009C, strain hhf1, hits give low values",0.912
same,normalized growth,"locus YBR021W, strain FUR4, hits give low values",0.861
same,normalized growth,"locus YBR023C, strain chs3, hits give low values",0.841 (active)
same,normalized growth,"locus YBR171W, strain sec66, hits give low values",0.998
same,normalized growth,"locus YBR229C, strain ROT2, hits give low values",1.01
same,normalized growth,"locus YBR231C, strain swc5, hits give low values",0.776 (active)
same,normalized growth,"locus YBR279W, strain paf1, hits give low values",0.851 (active)
same,normalized growth,"locus YCL011C, strain gbp2, hits give low values",0.944
same,normalized growth,"locus YCL016C, strain dcc1, hits give low values",0.909 (active)
same,normalized growth,"locus YCL029C, strain bik1, hits give low values",1.04
same,normalized growth,"locus YCL061C, strain MRC1, hits give low values",1.01
same,normalized growth,"locus YCL069W, strain vba3, hits give low values",0.955
same,normalized growth,"locus YCR088W, strain abp1, hits give low values",1.02
same,normalized growth,"locus YDL005C, strain med2, hits give low values",1.02
same,normalized growth,"locus YDL035C, strain GPR1, hits give low values",0.97
same,normalized growth,"locus YDL040C, strain nat1, hits give low values",0.997
same,normalized growth,"locus YDL074C, strain BRE1, hits give low values",0.866
same,normalized growth,"locus YDL101C, strain DUN1, hits give low values",0.98
same,normalized growth,"locus YDL134C, strain PPH21, hits give low values",1.01
same,normalized growth,"locus YDL185W, strain tfp1, hits give low values",0.955
same,normalized growth,"locus YDL192W, strain arf1, hits give low values",1.02
same,normalized growth,"locus YDR001C, strain nth1, hits give low values",1.02
same,normalized growth,"locus YDR069C, strain doa4, hits give low values",1
same,normalized growth,"locus YDR101C, strain arx1, hits give low values",1.04
same,normalized growth,"locus YDR137W, strain rgp1, hits give low values",1.35 [resistant] (active)
same,normalized growth,"locus YDR150W, strain NUM1, hits give low values",1.01
same,normalized growth,"locus YDR159W, strain sac3, hits give low values",0.93
same,normalized growth,"locus YDR162C, strain NBP2, hits give low values",0.937
same,normalized growth,"locus YDR195W, strain ref2",1.01
same,normalized growth,"locus YDR297W, strain sur2, hits give low values",0.999
same,normalized growth,"locus YDR318W, strain mcm21, hits give low values",1
same,normalized growth,"locus YDR334W, strain swr1, hits give low values",0.941
same,normalized growth,"locus YDR335W, strain msn5, hits give low values",0.979
same,normalized growth,"locus YDR388W, hits give low values",1.02
same,normalized growth,"locus YDR392W, strain spt3, hits give low values",0.528 (active)
same,normalized growth,"locus YDR502C, strain sam2, hits give low values",1.02
same,normalized growth,"locus YEL003W, strain gim4, hits give low values",0.973
same,normalized growth,"locus YEL037C, strain rad23, hits give low values",1
same,normalized growth,"locus YEL061C, strain CIN8 (second series), hits give low values",0.988
same,normalized growth,"locus YEL061C, strain CIN8, hits give low values",0.995
same,normalized growth,"locus YER015W, strain faa2, hits give low values",0.842 (active)
same,normalized growth,"locus YER016W, strain bim1, hits give low values",0.953
same,normalized growth,"locus YER110C, hits give low values",1.04
same,normalized growth,"locus YER111C, strain swi4, hits give low values",1.01
same,normalized growth,"locus YER155C, strain BEM2 (second series), hits give low values",1
same,normalized growth,"locus YER155C, strain BEM2, hits give low values",0.996
same,normalized growth,"locus YER167W, strain BCK2, hits give low values",0.982
same,normalized growth,"locus YFR010W, strain ubp6, hits give low values",0.973
same,normalized growth,"locus YGL078C, strain dbp3, hits give low values",1.03
same,normalized growth,"locus YGL086W, strain mad1, hits give low values",0.991
same,normalized growth,"locus YGL167C, strain pmr1, hits give low values",1.01
same,normalized growth,"locus YGL173C, strain kem1, hits give low values",0.997
same,normalized growth,"locus YGL227W, strain vid30, hits give low values",1.02
same,normalized growth,"locus YGL240W, strain doc1, hits give low values",1.03
same,normalized growth,"locus YGL248W, strain PDE1, hits give low values",1.01
same,normalized growth,"locus YGL253W, strain hxk2, hits give low values",0.787 (active)
same,normalized growth,"locus YGR078C, strain PAC10, hits give low values",0.966
same,normalized growth,"locus YGR135W, strain pre9, hits give low values",1.01
same,normalized growth,"locus YGR229C, strain SMI1, hits give low values",0.783 (active)
same,normalized growth,"locus YGR252W, strain gcn5, hits give low values",0.983
same,normalized growth,"locus YHR013C, strain ard1, hits give low values",0.912
same,normalized growth,"locus YHR027C, strain rpn1, hits give low values",0.875 (active)
same,normalized growth,"locus YHR030C, strain SLT2, hits give low values",1.02 and 0.921
same,normalized growth,"locus YHR079C, strain IRE1 (second series), hits give low values",1.03
same,normalized growth,"locus YHR079C, strain IRE1, hits give low values",0.948
same,normalized growth,"locus YHR094C, strain hxt1, hits give low values",1.03
same,normalized growth,"locus YHR129C, strain ARP1, hits give low values",1.02
same,normalized growth,"locus YHR142W, strain chs7, hits give low values",0.79 (active)
same,normalized growth,"locus YHR200W, strain rpn10, hits give low values",1.03
same,normalized growth,"locus YIL066C, strain RNR3, hits give low values",0.992
same,normalized growth,"locus YIL073C, strain SPO22, hits give low values",0.902
same,normalized growth,"locus YIL125W, strain kgd1, hits give low values",1.04
same,normalized growth,"locus YIR030C, strain dcg1, hits give low values",1.05
same,normalized growth,"locus YJL092W, strain hpr5, hits give low values",1.01
same,normalized growth,"locus YJL095W, strain BCK1 (second series), hits give low values",0.951
same,normalized growth,"locus YJL095W, strain BCK1, hits give low values",0.893 and 0.915
same,normalized growth,"locus YJL115W, strain asf1, hits give low values",1.02
same,normalized growth,"locus YJL129C, strain trk1, hits give low values",0.934
same,normalized growth,"locus YJL134W, strain LCB3, hits give low values",1.01
same,normalized growth,"locus YJL154C, strain vps35, hits give low values",1.01
same,normalized growth,"locus YJL164C, strain tpk1, hits give low values",0.919
same,normalized growth,"locus YJL166W, strain qcr8, hits give low values",0.955
same,normalized growth,"locus YJL168C, strain set2, hits give low values",1.02
same,normalized growth,"locus YJL187C, strain SWE1 (second series), hits give low values",0.995
same,normalized growth,"locus YJL187C, strain SWE1, hits give low values",0.976
same,normalized growth,"locus YJR043C, strain POL32, hits give low values",1.01
same,normalized growth,"locus YJR066W, strain TOR1, hits give low values",0.84
